Experimental data published in the supplement of paper PMC10849652.
About 8,800 targets were measured; listed, in parts, are those with a hit and a random draw of the rest. About 0.5% of all pairs of compound and target were hits.

How the values were obtained:
Experiment in all cases: log2 fold change, soluble protein after heating vs DMSO (PISA); higher = thermal stabilisation; K562 lysate, 10 uM; active = over 0.2 and 3.5 SD of the protein, either way, in both replicates (recomputed)
nilotinib = compound: Cc1cn(-c2cc(NC(=O)c3ccc(C)c(Nc4nccc(-c5cccnc5)n4)c3)cc(C(F)(F)F)c2)cn1 [nilotinib]
In short: (§1)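 Pellets of K562 cells were dounce-homogenised in PBS pH 7.4 with 1 mM MgCl2, and the crude extract was held at 1 mg/mL protein for a 30 min treatment with 10 μM compound. Aliquots were heated for 3 min over 48°C-58°C and pooled before NP-40 was added to 0.5% at 4°C. The supernatant from 21,000xg for 90 min was quantified by TMTpro 16plex LC-MS/MS with channel sums equalised. Values are reported from duplicates as log-two fold change in thermal stability relative to solvent controls.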

[1] = compound: Cc1nc(Nc2n[nH]c3c2CN(C(=O)N[C@H](CN(C)C)c2ccccc2)C3(C)C)c2sccc2n1
In short: as §1

dasatinib = compound: Cc1nc(Nc2ncc(C(=O)Nc3c(C)cccc3Cl)s2)cc(N2CCN(CCO)CC2)n1 [dasatinib]
In short: as §1

[2] = compound: Cc1ncc(-c2ccnc(Nc3ccc(S(C)(=O)=O)cc3)n2)n1C(C)C
In short: as §1

[3] = compound: Cn1cc(-c2ccc3c(c2)CCN3C(=O)Cc2cccc(C(F)(F)F)c2)c2c(N)ncnc21
In short: as §1

quisinostat = compound: Cn1cc(CNCC2CCN(c3ncc(C(=O)NO)cn3)CC2)c2ccccc21 [quisinostat]
In short: as §1

tipifarnib = compound: Cn1cncc1[C@@](N)(c1ccc(Cl)cc1)c1ccc2c(c1)c(-c1cccc(Cl)c1)cc(=O)n2C [tipifarnib]
In short: as §1

[4] = compound: NC(=O)Nc1cc(-c2cccc(F)c2)sc1C(=O)N[C@H]1CCCNC1
In short: as §1

[5] = compound: NC(=O)c1cnc(N[C@@H]2CCCC[C@@H]2N)nc1Nc1cccc(-n2nccn2)c1
In short: as §1

[6] = compound: NC1(c2ccc(-c3nc4ccn5c(=O)[nH]nc5c4cc3-c3ccccc3)cc2)CCC1
In short: as §1

Measured: log2 fold change

SRPK1 (UniProt Q96SB4)
UniProt Q96SB4, sequence (Q96SB4 whole entry, looked up): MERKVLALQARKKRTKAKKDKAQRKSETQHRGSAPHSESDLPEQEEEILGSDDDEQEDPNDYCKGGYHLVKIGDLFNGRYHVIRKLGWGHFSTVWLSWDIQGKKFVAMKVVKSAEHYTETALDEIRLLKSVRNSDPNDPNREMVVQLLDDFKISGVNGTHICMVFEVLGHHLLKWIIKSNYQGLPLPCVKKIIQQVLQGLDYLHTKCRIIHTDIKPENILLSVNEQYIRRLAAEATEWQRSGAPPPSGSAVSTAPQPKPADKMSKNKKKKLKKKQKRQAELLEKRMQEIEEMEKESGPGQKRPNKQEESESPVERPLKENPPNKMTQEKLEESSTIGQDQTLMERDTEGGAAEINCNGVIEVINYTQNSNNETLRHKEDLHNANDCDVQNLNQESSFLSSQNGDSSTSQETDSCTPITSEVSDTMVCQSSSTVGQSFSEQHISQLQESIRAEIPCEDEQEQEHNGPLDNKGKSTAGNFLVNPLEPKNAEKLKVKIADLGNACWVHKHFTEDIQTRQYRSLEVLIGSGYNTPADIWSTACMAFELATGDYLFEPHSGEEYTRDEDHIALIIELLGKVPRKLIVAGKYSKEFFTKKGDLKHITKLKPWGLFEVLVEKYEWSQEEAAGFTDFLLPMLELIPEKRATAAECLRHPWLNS
inactive: nilotinib -0.002 | [1] 0.069 | dasatinib -0.01 | [2] -0.03 | [3] 0.017 | quisinostat -0.108 | tipifarnib -0.03 | [5] -0.021 | [6] -0.069
active: [4] 0.283

SFR1 isoform 2 (UniProt Q86XK3)
UniProt Q86XK3, sequence (Q86XK3 whole entry, looked up): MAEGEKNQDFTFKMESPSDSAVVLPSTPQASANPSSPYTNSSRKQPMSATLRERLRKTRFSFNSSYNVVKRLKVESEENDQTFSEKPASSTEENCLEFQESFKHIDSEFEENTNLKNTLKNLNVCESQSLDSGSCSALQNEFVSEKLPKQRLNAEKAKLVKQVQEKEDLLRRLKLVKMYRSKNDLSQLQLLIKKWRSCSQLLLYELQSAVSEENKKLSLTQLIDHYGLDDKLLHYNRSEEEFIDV
inactive: nilotinib -0.029 | [1] 0.068 | dasatinib 0.055 | [2] 0.045 | [3] -0.058 | quisinostat -0.029 | tipifarnib 0.072 | [4] -0.004 | [5] 0.02 | [6] -0.039

SNCA (UniProt P37840)
inactive: nilotinib 0.148 | [1] 0.075 | dasatinib 0.128 | [2] -0.032 | [3] 0.019 | quisinostat -0.031 | tipifarnib 0.159 | [4] -0.112 | [5] -0.049 | [6] 0

TARDBP (UniProt Q13148)
UniProt Q13148, sequence (Q13148 whole entry, looked up): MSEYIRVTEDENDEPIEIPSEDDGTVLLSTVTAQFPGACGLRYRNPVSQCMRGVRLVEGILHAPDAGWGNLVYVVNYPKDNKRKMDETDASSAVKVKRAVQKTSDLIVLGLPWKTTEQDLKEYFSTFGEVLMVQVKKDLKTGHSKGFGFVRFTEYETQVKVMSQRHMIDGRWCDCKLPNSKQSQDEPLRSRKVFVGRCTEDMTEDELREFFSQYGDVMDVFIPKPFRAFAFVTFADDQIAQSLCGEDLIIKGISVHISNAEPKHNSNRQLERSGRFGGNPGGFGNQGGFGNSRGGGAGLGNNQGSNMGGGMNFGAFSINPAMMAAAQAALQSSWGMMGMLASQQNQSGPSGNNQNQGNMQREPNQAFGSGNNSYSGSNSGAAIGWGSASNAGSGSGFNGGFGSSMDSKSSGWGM
inactive: nilotinib -0.146 | [1] -0.079 | dasatinib -0.005 | [2] -0.051 | [3] 0.007 | quisinostat -0.087 | [4] 0.136 | [5] 0.021 | [6] 0.027
active: tipifarnib -0.554

SNRPD2 (UniProt P62316)
inactive: nilotinib 0.014 | [1] 0.015 | dasatinib 0.024 | [2] 0.015 | [3] -0.02 | quisinostat 0.007 | tipifarnib 0.014 | [4] -0.027 | [5] 0 | [6] -0.002

SLC16A1 (UniProt P53985)
UniProt P53985, sequence (P53985 whole entry, looked up): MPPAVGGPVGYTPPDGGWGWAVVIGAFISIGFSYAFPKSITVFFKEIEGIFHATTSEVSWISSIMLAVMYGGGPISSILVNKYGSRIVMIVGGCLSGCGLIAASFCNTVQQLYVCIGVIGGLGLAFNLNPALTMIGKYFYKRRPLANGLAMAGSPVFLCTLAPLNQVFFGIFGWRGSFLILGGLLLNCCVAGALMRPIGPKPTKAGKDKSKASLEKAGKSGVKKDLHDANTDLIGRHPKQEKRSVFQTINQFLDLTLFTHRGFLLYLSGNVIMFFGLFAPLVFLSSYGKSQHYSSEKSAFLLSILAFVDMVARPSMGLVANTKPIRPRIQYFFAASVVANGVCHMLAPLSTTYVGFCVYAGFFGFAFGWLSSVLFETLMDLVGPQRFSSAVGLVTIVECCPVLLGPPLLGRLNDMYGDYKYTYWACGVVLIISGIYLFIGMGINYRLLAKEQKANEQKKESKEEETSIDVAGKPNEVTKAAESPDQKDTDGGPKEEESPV
inactive: nilotinib 0.044 | [1] 0.043 | dasatinib 0.137 | [2] -0.009 | [3] -0.005 | quisinostat -0.064 | tipifarnib 0.005 | [4] 0.012 | [5] -0.028 | [6] -0.003

SMIM8 (UniProt Q96KF7)
UniProt Q96KF7, sequence (Q96KF7 whole entry, looked up): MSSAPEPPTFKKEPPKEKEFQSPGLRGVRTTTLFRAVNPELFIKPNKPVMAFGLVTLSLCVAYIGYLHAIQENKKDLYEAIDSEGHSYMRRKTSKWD
inactive: nilotinib 0.059 | [1] -0.018 | dasatinib 0.032 | [2] 0.055 | [3] -0.023 | quisinostat 0.084 | tipifarnib -0.033 | [4] -0.02 | [5] -0.045 | [6] -0.013

STARD3 isoform 3 (UniProt Q14849)
UniProt Q14849, sequence (Q14849 whole entry, looked up): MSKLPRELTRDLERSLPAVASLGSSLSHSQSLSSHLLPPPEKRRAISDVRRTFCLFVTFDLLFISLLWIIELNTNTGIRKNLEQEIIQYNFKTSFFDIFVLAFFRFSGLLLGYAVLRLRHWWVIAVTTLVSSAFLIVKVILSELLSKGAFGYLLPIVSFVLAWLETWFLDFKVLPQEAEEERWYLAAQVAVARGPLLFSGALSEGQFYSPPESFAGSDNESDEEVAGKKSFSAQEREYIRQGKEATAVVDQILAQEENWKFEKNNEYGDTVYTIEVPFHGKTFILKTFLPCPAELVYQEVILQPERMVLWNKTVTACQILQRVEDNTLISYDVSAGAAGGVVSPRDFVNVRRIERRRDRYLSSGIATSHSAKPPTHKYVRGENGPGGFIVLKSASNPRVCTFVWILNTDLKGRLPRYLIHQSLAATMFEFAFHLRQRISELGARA
active: dasatinib 0.272
inactive: nilotinib -0.06 | [1] -0.008 | [2] 0.063 | [3] 0.02 | quisinostat 0.027 | tipifarnib -0.047 | [4] -0.039 | [5] 0.015 | [6] 0.026

SIX5 (UniProt Q8N196)
inactive: nilotinib 0.06 | [1] -0.05 | dasatinib 0.02 | [2] 0.074 | [3] -0.064 | quisinostat -0.141 | tipifarnib 0.02 | [4] 0.08 | [5] 0.092 | [6] -0.025

SRM (UniProt P19623)
UniProt P19623, sequence (P19623 whole entry, looked up): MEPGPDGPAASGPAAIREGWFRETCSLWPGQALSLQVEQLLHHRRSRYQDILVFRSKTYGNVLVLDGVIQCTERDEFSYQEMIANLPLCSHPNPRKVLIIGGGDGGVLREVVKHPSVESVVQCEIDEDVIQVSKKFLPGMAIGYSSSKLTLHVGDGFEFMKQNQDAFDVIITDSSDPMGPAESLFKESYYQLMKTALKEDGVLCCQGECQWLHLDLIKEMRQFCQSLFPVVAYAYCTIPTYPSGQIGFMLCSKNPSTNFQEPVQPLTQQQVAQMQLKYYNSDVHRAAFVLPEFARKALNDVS
inactive: nilotinib 0.026 | [1] -0.009 | dasatinib -0.008 | [2] 0.009 | [3] 0.012 | quisinostat 0.009 | tipifarnib 0.014 | [4] 0.041 | [5] 0.017 | [6] 0.045

SYF2 (UniProt O95926)
UniProt O95926, sequence (O95926 whole entry, looked up): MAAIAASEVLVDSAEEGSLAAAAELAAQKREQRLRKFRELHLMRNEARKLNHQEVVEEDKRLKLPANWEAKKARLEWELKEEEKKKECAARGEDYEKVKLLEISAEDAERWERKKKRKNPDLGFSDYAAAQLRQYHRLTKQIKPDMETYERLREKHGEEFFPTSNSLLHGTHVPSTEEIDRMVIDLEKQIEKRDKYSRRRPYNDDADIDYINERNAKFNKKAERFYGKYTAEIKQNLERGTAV
inactive: nilotinib -0.023 | [1] 0 | dasatinib -0.036 | [2] 0.005 | [3] 0.003 | quisinostat -0.008 | tipifarnib 0.046 | [4] -0.016 | [5] 0.04 | [6] -0.106

SLC19A1 (UniProt P41440)
UniProt P41440, sequence (P41440 whole entry, looked up): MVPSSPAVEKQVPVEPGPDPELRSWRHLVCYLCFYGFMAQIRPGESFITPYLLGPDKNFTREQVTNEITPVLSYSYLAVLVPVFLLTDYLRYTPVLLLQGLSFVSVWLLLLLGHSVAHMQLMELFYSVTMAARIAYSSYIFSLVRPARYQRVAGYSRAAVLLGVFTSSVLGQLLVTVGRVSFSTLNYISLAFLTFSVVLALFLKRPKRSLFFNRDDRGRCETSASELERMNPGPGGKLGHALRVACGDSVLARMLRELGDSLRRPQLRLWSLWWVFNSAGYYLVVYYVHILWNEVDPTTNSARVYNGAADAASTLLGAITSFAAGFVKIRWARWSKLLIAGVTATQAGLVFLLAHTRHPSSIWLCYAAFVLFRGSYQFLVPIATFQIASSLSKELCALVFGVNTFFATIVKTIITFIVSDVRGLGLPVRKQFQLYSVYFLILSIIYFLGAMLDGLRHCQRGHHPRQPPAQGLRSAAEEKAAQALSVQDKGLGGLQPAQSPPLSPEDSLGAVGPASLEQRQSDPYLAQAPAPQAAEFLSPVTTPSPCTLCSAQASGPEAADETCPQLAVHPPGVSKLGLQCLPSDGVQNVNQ
inactive: nilotinib -0.026 | [1] 0.014 | dasatinib 0.019 | [2] -0.032 | [3] -0.017 | quisinostat -0.077 | tipifarnib -0.01 | [4] -0.015 | [5] -0.027 | [6] -0.004

SRSF2 (UniProt Q01130)
UniProt Q01130, sequence (Q01130 whole entry, looked up): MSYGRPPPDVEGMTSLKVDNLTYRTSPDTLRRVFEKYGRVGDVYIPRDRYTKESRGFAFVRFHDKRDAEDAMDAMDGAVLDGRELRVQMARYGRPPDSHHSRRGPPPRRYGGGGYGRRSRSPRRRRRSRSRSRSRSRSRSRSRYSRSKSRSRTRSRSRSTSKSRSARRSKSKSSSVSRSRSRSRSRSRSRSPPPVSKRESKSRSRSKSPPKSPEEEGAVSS
inactive: nilotinib -0.038 | [1] 0 | dasatinib -0.003 | [2] -0.029 | [3] 0.033 | quisinostat -0.056 | tipifarnib 0.01 | [4] 0.002 | [5] -0.008 | [6] -0.01

SPATA5L1 (UniProt Q9BVQ7)
UniProt Q9BVQ7, sequence (Q9BVQ7 whole entry, looked up): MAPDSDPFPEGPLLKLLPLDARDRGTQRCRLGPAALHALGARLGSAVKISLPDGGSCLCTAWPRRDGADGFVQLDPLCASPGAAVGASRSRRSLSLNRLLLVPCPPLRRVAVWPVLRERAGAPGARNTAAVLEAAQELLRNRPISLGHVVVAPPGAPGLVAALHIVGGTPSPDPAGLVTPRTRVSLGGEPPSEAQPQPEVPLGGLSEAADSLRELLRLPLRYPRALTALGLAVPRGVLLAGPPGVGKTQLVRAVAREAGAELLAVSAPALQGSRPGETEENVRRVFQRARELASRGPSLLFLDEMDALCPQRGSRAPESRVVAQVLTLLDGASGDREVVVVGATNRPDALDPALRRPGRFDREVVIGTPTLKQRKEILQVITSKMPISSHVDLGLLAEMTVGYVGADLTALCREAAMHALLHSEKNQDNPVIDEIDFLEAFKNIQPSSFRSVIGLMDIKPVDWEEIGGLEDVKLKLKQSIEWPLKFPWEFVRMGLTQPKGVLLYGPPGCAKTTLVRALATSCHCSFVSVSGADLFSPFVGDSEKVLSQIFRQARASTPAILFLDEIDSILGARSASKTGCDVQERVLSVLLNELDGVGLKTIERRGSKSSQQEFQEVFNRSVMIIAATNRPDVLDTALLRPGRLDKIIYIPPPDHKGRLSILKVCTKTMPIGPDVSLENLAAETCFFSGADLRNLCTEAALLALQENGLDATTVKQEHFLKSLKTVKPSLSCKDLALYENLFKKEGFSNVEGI
inactive: nilotinib -0.012 | [1] -0.003 | dasatinib -0.115 | [2] 0.016 | [3] 0.093 | quisinostat -0.059 | tipifarnib 0.028 | [4] 0.047 | [5] 0.039 | [6] -0.092

STK26 (UniProt Q9P289)
UniProt Q9P289, sequence (Q9P289 whole entry, looked up): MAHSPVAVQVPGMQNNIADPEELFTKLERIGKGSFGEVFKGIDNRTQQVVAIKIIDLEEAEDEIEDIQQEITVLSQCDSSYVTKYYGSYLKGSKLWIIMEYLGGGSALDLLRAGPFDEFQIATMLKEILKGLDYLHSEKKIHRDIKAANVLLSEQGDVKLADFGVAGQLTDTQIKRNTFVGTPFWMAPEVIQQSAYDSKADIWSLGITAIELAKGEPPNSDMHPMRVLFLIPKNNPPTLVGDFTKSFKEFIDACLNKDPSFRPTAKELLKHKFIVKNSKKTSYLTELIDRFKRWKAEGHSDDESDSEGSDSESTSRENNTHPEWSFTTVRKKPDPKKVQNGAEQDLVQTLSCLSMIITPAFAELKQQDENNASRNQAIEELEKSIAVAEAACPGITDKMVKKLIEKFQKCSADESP
active: [1] 0.25
inactive: nilotinib -0.033 | dasatinib 0.102 | [2] 0.044 | [3] 0.029 | quisinostat -0.035 | tipifarnib -0.013 | [4] 0.104 | [5] 0.002 | [6] -0.008
